Usually inhibition stands for the change of the read-out against control, counted positive when it falls.

The nature of assay [1]: yeast TOR pathway RPL19A-GFP modulators, primary screen, cell-based, S. cerevisiae, multiplex flow cytometry (AID 1862; in the data active = percent of DMSO control GFP below about 86%;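 also: lower values mimic rapamycin by blocking the RPL19A rise seen in DMSO cells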). Particulars: S. cerevisiae RPL19A-GFP strain, flow cytometry fluorescence, 3 h; at 10 µM; stronger effect = lower value. (In flow cytometry, cells or beads pass a laser one at a time.)
The nature of assay [2]: modulators of MEP2-GFP levels in yeast, primary screen, S. cerevisiae, multiplex flow cytometry (AID 1867;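 active = GFP response, as percent of the DMSO control, above the screen-wide mean plus 3 SD, about 139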;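 also: median GFP channel fluorescence of barcode-gated MEP2-GFP cells measured by flow cytometry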). Particulars: S. cerevisiae MEP2-GFP strain, 3 h, at 10 µM, stronger effect = higher value, 100% means same as DMSO wells.
Assay [3] is described as follows: modulators of CIT2-GFP expression in yeast, primary screen, S. cerevisiae, GFP fusion, multiplex flow cytometry (AID 1870;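 active = percent response above a set limit, the screen-wide mean plus 3 SD, cut at about 130% in these data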;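 also: barcoded CIT2-GFP strain pooled with four other GFP strains with rapamycin as positive control; median GFP fluorescence per well over plate mean of DMSO wells so 100% = DMSO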). Particulars: 3 h, at 10 µM, stronger effect = higher value.
Assay [4] can be described thus: modulators of LAP4-GFP expression in yeast, primary screen, S. cerevisiae, multiplex flow cytometry (AID 1873;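 active = GFP signal, as percent of the solvent control, above the screen mean plus 3 SD, about 149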). Particulars: 3 h, at 10 µM, stronger effect = higher value.
A short description of assay [5]: modulators of AGP1-GFP expression in yeast TOR pathway, primary screen, cell-based, multiplex flow cytometry, S. cerevisiae (AID 1887;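 active = GFP signal above the screen-wide mean plus 3 SD, that is over about 124.5% of the solvent control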;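 also: AGP1-GFP fusion strain of S. cerevisiae within a five-strain barcoded multiplex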). Particulars: 3 h, at 10 µM, stronger effect = higher value.
The nature of assay [6]: inhibitors of CD8+ T cell-vesicle binding, pilot screen, LFA-1/ICAM-1 modulator project, MLPCN validation set, flow cytometry (AID 2523;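 active = response below a set limit, under 55% cells CD8-positive and vesicle-bound, and CD8 cells' 90th-percentile brightness under 279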;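 as to vesicle binding response: mean PE anti-B7-1 fluorescence of CD8+ cells relative to row control; 100% = QL9-loaded vesicles with DMSO vehicle in the same plate row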). As to conditions: 2C mouse CD8+ T cells, at 7 µM, stronger effect = lower value; double positive events: measured here: CD8+/vesicle+ event percentage.
Assay [7] deals with Integrin beta-1 (Homo sapiens) + Integrin alpha-4 (Homo sapiens) (UniProt P13612+P05556). Description: inhibition of HUTS-21 binding to VLA-4, pilot screen, VLA-4 allosteric modulator project, U937 cells, HUTS-21 mAb, flow cytometry, validation set (AID 2674;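 active = inhibition above 50%, about 3 SD of the validation set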;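 also: antibody binding induced by the VLA-4 ligand LDV present at three times its Kd; 0% = LDV ligand with antibody and no compound and 100% = antibody without LDV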). As to conditions: HUTS-21 LIBS mAb binding, at 6.7 µM, stronger effect = higher value, binding induced by LDV ligand.
Chain of Integrin beta-1 (Homo sapiens) + Integrin alpha-4 (Homo sapiens) (P05556 whole entry, looked up): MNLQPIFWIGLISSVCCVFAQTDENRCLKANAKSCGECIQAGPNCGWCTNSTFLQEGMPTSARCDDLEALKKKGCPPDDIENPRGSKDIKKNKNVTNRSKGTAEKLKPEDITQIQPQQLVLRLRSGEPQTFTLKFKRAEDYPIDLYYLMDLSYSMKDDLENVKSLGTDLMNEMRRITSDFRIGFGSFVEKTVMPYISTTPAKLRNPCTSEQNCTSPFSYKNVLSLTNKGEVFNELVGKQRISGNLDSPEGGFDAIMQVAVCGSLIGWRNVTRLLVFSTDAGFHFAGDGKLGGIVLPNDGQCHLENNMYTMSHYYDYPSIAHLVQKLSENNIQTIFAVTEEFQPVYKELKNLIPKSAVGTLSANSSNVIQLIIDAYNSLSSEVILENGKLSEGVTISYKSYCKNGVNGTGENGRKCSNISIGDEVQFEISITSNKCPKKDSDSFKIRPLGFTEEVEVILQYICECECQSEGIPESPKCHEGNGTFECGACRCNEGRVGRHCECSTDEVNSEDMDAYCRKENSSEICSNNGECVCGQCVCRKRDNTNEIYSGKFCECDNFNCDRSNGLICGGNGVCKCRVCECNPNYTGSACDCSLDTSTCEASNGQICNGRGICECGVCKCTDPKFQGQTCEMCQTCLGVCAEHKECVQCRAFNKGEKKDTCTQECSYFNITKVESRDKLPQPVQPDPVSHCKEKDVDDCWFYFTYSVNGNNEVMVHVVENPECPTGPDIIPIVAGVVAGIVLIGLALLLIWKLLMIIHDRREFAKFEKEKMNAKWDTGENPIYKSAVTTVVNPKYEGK
Chain of Integrin beta-1 (Homo sapiens) + Integrin alpha-4 (Homo sapiens) (P13612 whole entry, looked up): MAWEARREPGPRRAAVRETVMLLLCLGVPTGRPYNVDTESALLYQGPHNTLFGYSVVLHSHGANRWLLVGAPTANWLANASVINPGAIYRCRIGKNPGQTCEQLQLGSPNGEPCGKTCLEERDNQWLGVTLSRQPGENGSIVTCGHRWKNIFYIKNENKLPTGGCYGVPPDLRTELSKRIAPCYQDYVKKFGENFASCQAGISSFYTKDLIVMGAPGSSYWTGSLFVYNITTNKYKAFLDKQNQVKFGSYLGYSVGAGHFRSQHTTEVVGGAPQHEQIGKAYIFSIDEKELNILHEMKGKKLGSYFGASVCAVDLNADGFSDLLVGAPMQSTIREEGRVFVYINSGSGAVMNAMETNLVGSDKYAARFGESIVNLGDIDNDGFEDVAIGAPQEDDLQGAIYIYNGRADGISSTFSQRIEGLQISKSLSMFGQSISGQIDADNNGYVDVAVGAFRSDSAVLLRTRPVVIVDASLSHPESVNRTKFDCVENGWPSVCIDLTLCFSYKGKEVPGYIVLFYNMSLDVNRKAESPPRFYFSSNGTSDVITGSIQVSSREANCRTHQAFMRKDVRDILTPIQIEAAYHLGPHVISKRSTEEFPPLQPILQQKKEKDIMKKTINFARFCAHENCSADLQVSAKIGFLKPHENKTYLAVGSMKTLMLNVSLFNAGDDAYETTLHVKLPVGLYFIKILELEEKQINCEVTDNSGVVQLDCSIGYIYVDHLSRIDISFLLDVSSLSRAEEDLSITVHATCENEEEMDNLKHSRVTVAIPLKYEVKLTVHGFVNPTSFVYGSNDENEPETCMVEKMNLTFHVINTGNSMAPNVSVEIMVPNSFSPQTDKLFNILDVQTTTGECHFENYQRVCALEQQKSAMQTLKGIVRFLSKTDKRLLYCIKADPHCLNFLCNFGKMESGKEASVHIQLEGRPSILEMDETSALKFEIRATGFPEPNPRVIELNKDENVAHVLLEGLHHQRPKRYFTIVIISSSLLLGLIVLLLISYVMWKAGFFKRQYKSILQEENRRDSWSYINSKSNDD
The nature of assay [8]: superoxide lowering in aged yeast cells, pilot screen, validation compound set (AID 2706).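 Also: yeast exposed to compound for one week at 30 degrees C before staining; 100% = mean of all compound wells on the same plate.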 As to conditions: S. cerevisiae aging, superoxide DHE fluorescence; at 10 µM; stronger effect = lower value.
The target in assay [9] is Beta-adrenergic receptor kinase 1 (Homo sapiens) (UniProt P25098). As to the kind of experiment: GRK2 binders displacing RNA aptamer, biochemical, validation, human GRK2, bead flow cytometry (AID 488806;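 active = aptamer binding inhibition above 30%, about 3 SD of noise from non-fluorescent compounds; inactive = inhibition at or below 30%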). Particulars: bead-bound GRK2, FAM-aptamer displacement, at 10 µM, stronger effect = higher value.
Chain of Beta-adrenergic receptor kinase 1 (Homo sapiens) (P25098 whole entry, looked up): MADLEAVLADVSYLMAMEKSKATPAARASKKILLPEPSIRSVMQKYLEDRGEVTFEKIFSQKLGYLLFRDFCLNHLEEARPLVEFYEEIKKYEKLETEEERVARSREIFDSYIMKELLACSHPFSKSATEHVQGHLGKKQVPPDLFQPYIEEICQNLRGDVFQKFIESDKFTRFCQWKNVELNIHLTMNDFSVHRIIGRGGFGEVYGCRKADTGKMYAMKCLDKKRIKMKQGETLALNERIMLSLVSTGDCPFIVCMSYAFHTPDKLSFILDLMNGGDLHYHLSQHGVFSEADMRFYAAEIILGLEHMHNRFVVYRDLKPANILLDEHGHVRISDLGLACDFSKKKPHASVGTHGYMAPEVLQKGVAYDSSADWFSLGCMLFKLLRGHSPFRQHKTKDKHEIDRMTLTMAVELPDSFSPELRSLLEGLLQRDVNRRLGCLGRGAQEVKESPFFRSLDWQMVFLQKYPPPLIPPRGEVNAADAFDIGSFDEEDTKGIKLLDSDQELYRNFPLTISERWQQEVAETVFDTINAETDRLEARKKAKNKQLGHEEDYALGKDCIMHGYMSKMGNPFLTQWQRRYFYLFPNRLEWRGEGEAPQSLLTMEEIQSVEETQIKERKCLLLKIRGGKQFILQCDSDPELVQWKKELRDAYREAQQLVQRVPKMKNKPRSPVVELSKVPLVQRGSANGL
In assay [10] the target is Beta-2 adrenergic receptor (Homo sapiens) (UniProt P07550). Description: beta2AR agonists driving receptor internalization, pilot screen, cell-based, FAP fluorogen, flow cytometry, validation set (AID 504459;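 active = percent response above 42, roughly 3 SD of non-fluorescent test compounds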;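 also: agonist-driven loss of surface beta2AR via internalization measured by FAP dye flow cytometry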). As to conditions: Am2.2-beta2AR cells, FAP surface receptor flow cytometry; at 10 µM; stronger effect = higher value.
Chain of Beta-2 adrenergic receptor (Homo sapiens) (P07550 whole entry, looked up): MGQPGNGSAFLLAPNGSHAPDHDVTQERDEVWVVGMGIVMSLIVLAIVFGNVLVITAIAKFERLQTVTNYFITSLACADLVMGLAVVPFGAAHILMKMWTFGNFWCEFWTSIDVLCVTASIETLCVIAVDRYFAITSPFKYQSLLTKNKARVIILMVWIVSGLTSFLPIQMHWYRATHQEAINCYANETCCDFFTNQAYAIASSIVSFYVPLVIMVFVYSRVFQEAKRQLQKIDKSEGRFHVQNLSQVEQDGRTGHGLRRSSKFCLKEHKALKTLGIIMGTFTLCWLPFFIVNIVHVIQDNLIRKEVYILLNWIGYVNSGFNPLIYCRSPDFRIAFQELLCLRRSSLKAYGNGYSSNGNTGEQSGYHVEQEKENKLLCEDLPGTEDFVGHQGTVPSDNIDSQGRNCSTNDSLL
For assay [11], the target named is AP-2 complex subunit beta (Homo sapiens) (UniProt P63010). As to the kind of experiment: inhibitors of arrestin peptide binding to AP2, pilot screen, biochemical, validation set, GST-AP2 beads, flow cytometry (AID 504541;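 active = inhibition above 54%, about 3 SD of non-fluorescent compounds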;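 also: AP2 carries R879A mutation and is captured from E. coli lysate; bead-bound FITC arrestin peptide fluorescence measuring arrestin peptide binding to AP2; 0% = DMSO wells and 100% = excess unlabeled arrestin peptide control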). As to conditions: FITC arrestin peptide, at 10 µM, stronger effect = higher value, AP2 beta2 appendage fragment, R879A mutant.
Chain of AP-2 complex subunit beta (Homo sapiens) (P63010 whole entry, looked up, the tested form may be a part, one chain of several): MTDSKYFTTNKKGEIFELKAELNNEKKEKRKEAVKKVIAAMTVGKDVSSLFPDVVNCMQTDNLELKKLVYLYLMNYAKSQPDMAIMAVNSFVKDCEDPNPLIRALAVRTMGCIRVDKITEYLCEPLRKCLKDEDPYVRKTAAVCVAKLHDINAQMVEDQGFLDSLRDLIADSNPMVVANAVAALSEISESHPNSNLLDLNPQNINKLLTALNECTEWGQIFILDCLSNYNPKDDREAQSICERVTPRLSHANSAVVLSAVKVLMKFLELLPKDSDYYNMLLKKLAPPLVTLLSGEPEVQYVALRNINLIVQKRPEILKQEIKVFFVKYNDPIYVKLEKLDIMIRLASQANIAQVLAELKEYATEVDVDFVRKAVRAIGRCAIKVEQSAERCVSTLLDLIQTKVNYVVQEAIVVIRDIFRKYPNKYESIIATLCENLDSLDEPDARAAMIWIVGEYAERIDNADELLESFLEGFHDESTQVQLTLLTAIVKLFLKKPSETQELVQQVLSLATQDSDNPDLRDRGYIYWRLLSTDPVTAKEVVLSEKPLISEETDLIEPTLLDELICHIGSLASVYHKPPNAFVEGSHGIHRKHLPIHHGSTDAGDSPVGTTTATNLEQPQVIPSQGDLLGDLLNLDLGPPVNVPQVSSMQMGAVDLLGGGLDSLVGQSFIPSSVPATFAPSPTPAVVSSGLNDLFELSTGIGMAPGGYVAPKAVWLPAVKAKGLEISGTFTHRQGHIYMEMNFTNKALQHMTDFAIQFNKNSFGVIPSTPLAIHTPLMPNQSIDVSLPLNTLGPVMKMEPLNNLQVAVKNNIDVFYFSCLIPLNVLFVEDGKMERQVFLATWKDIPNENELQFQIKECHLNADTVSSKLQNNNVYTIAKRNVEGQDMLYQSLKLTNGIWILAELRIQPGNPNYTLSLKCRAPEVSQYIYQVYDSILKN
A short description of assay [12]: yeast V-ATPase proton transport modulators, S. cerevisiae, pHLuorin, HTS validation (AID 504600; in the data active = response above about 15%;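 also: plate controls were DMSO for no effect and reference compound for full effect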). Particulars: S. cerevisiae pHLuorin cytosolic pH, at 10 µM, stronger effect = higher value.
In assay [13] the test system is anti-desmoglein-3 scFv antibody binding to human DSG3. Description: inhibitors of anti-DSG3 scFv binding to DSG3, pilot screen, biochemical, validation compound set, bead-based, flow cytometry (AID 588368;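 active = binding below the plate cutoff, the plate median minus 3 SD, with a reading above zero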;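 also: signal is the median channel fluorescence of bead-bound GFP antibody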). Particulars: Protein G beads, DSG3-Fc, scFv-GFP binding, at 10 µM, stronger effect = lower value.
Assay [14] can be described thus: inhibitors of fungal efflux pumps CDR1, CDR2, MDR1, pilot screen, validation compound set, multiplex, phenotypic (AID 588506;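 active = efflux inhibition above 0.42, the validation set average plus 4 SD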;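 also: Nile Red retained in cells so higher fluorescence means more efflux inhibition; 0 = negative control wells and 1 = enniatin B 25 µM full block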). Particulars: S. cerevisiae pump-expressing triplex, Nile Red efflux flow cytometry; at 10 µM; stronger effect = higher value; the pumps come from Candida albicans.
The target of assay [15] is ATP-binding cassette sub-family B member 6 (Homo sapiens) (UniProt Q9NP58). As to the kind of experiment: ABCB6 transporter inhibitors, pilot screen, K562-ABCB6 cells, flow cytometry, validation set (AID 588550;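 active = inhibition above the screen-wide mean plus 3 SD, about 51%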;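 also: 0% = DMSO wells and 100% = benzethonium chloride 70 µM positive control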). As to conditions: K562-ABCB6 porphyrin accumulation, 1 h, at 10 µM, stronger effect = higher value.
Chain of ATP-binding cassette sub-family B member 6 (Homo sapiens) (Q9NP58 whole entry, looked up): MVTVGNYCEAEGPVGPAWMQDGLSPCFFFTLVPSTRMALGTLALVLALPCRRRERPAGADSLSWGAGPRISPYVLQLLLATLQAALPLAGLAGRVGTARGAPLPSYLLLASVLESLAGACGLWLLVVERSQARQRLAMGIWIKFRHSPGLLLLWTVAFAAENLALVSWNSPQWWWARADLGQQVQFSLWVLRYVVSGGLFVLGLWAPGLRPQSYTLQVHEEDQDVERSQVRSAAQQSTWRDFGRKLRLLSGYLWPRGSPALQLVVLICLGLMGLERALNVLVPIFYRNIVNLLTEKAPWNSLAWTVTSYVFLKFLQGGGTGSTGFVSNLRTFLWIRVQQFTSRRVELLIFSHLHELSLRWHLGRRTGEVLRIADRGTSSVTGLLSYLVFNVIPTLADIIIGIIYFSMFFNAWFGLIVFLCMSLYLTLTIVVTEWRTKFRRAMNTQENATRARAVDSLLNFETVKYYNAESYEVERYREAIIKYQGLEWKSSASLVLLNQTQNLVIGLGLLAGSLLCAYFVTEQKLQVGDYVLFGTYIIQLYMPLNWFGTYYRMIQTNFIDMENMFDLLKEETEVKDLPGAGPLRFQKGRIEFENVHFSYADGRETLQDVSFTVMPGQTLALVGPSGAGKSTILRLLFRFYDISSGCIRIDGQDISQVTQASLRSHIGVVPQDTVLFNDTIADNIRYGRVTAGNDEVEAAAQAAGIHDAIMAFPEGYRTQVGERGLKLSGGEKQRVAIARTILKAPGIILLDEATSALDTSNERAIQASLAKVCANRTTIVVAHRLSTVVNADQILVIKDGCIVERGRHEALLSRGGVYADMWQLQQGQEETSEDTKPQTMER
Assay [16] in a line: promoters of myeloid differentiation in arrested cells, primary screen, cell-based, GFP/MAC1 double positive, flow cytometry, validation set (AID 588685;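 active = differentiation response of at least 50%, scaled between solvent and reference control, from cells with both markers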;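 also: compound exposure lasts four days before antibody staining and flow analysis; 0% = DMSO wells and 100% = 5 µM fulvestrant positive control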). As to conditions: ER-HoxA9 marrow cells, stronger effect = higher value, normalized: vehicle 0, fulvestrant 100.

Where “and” joins values, the source holds several entries; their conditions need not be identical. Identical values can stand only once. Inconclusive results are not listed. Calls of active or inactive are those of the source.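 The calls were made as follows, unless noted: active = superoxide response below 65% of plate, a cut near 3 SD across the whole screen; inactive = the rest.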 Square brackets hold non-standard residues; d marks the D form. Peptide text beside a SMILES is read from it. ξ: configuration not given here. ξV = CC(C)C(N)C(=O)O

For `CCN(CC)CC(=O)Nc1c(C)cccc1C`, the percent of DMSO control GFP in [1] is 106% (inactive) and 100% (inactive). Also, the GFP response vs DMSO is 109% (inactive) and 94.1% (inactive) in [2]; 105% (inactive) and 98.2% (inactive) in assay [4]. For the same compound, in assay [3], the percent response of DMSO control was 101% (inactive) and 109% (inactive). For the same compound, the GFP response, % of DMSO in [5] was 107% (inactive) and 105% (inactive). Besides, the double positive events in [6] was 65.6% and 64.5%. Besides, the vesicle binding response in assay [6] is 12800% (inactive). Besides, the inhibition was 6.4% (inactive) and 0.94% (inactive) in assay [7]; -9.42% (inactive) and -7.53% (inactive) in [11]; 10% (inactive) and 7% (inactive) in [15]. Besides, in [8], the superoxide response (% of plate) is 87.6% (inactive) and 113% (inactive). In [9], the aptamer binding inhibition was 5% (inactive) and 0% (inactive). Moreover, the response in assay [10] is -4.24% (inactive) and -9.06% (inactive); in [12] it was -5.61% (inactive) and -5.05% (inactive). Further, the binding (% of control) in [13] was 94.5% (inactive) and 99.9% (inactive). Also, the efflux inhibition (fraction of control) in [14] is 0.05 (inactive) and -0.1 (inactive). Moreover, the differentiation response in assay [16] was -8.8% (inactive) and -15.2% (inactive).

Consider `COc1cc2nc(N3CCN(C(=O)C4CCCO4)CC3)nc(N)c2cc1OC` (stereo unspecified), for which, in assay [1], the percent of DMSO control GFP is 102% (inactive). Moreover, the GFP response vs DMSO in assay [2] was 106% (inactive); in assay [4], 92.6% (inactive). The percent response of DMSO control in assay [3] was 95.5% (inactive). Besides, the GFP response, % of DMSO in assay [5] is 94% (inactive). The double positive events in assay [6] was 55.7% and 64.6%. In assay [6], the vesicle binding response is 197% (inactive) and 148% (inactive). Moreover, the inhibition was 1.62% (inactive) and 5.61% (inactive) in [7]; 8.12% (inactive) and -5.62% (inactive) in assay [11]; 7% (inactive) and -13% (inactive) in assay [15]. Also, the superoxide response (% of plate) in [8] is 98% (inactive) and 91.7% (inactive). Moreover, the aptamer binding inhibition in [9] was -3% (inactive) and 5% (inactive). Moreover, the response was 20.9% (inactive) in assay [10]; -29.6% (inactive) and 2.76% (inactive) in assay [12]. Moreover, the binding (% of control) in assay [13] is 109% (inactive) and 107% (inactive). In [14], the efflux inhibition (fraction of control) was -0.39 (inactive) and -0.33 (inactive). Further, the differentiation response in [16] is 22.4% (inactive) and 10.1% (inactive).

For the compound `CC(=O)NC(C(=O)NCC(N)=O)C(C)C` (stereo unspecified) (Ac-[ξV]-Gly-NH2), the percent of DMSO control GFP in assay [1] was 104% (inactive). Further, the GFP response vs DMSO in assay [2] is 93% (inactive); in [4], 95.3% (inactive). Further, in assay [3], the percent response of DMSO control was 111% (inactive). Also, the GFP response, % of DMSO in assay [5] was 97.3% (inactive). For the same compound, the double positive events in [6] is 65.3%. For the same compound, the vesicle binding response in [6] was 195% (inactive). For the same compound, the figures for the inhibition in assay [7], in [11] and in assay [15] were -7.72% (inactive), -9.46% (inactive) and 0% (inactive), respectively. Also, the superoxide response (% of plate) in assay [8] is 93.7% (inactive). In [9], the aptamer binding inhibition is -2% (inactive). In addition, the response was -7.22% (inactive) in assay [10] and 0.49% (inactive) in [12]. Moreover, the binding (% of control) in [13] is 96.9% (inactive). For the same compound, in [14], the efflux inhibition (fraction of control) is -0.2 (inactive). Besides, the differentiation response in [16] was 13.9% (inactive).

For the origin of these results see PubChem BioAssay.
